Source: PubChem BioAssay
Compounds with a hit are over-represented: about 3% of the library has one in this group of screens.
VDR inhibitor – Inhibitors of the vitamin D receptor (VDR): qHTS | VDR-SRC2-3 peptide fluorescence polarization, 2 h | Potency, µM, without a hit: max response, negative = inhibition, usual class: inhibitors | 0.93% of 400,000 active
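After 23 nl compound addition and a short centrifugation, plates sat for 2 hours at ambient temperature; polarization of fluorescence then indicated loss of VDR binding to peptide SRC2-3.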
PLK1 PBD inh – qHTS for Inhibitors of PLK1-PDB (polo-like kinase 1 - polo-box domain): Primary Screen | Serine/threonine-protein kinase PLK1 (Homo sapiens), P53350 | Potency, µM, for inactives: max response, negative = inhibition, hits mostly inhibitors | Plk1 PBD binding of FITC phosphopeptide, fluorescence polarization | 2.8% of 360,000 active | AID 720504, 2013; note: series mostly up to about 57 µM; nearly all actives have a fitted effect of over 65% in size
12-LOX inh – Primary qHTS assay for inhibitors of human arachidonate 12S-lipoxygenase (ALOX12): Round 2; Polyunsaturated fatty acid lipoxygenase ALOX12 (Homo sapiens), P18054; purified 12hLO, xylenol orange hydroperoxide absorbance; Potency, µM (doses to about 108 µM), inactives show at the highest dose activity change, negative = inhibition, hits mostly inhibitors; 1.1% of 580,000 active
Target sequence (P18054 whole entry, looked up): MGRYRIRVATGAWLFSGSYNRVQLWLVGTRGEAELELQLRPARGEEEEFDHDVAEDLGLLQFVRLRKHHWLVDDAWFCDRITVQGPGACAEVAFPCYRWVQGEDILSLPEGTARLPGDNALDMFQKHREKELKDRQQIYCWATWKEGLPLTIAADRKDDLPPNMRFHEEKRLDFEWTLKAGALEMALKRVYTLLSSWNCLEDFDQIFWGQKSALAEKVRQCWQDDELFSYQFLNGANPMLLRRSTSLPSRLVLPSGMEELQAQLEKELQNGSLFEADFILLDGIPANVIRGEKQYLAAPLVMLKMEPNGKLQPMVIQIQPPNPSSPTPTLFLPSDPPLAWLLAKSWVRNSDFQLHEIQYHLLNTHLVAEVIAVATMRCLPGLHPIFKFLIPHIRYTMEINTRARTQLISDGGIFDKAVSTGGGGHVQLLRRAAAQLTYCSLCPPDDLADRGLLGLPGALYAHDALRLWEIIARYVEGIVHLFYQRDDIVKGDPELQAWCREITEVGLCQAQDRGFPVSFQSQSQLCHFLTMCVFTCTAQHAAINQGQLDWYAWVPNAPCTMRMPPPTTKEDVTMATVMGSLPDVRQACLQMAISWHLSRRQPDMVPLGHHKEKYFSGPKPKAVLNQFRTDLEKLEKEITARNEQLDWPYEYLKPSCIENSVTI
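Purified human 12hLO (150 nM final) in 25 mM Hepes, 0.01% Triton X-100, pH 7.0 was preincubated 15 min at room temperature with compound. Then 40 uM arachidonic acid was added, 30 min. Hydroperoxide was read by Fe-XO absorbance ratio 573/405 nm.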
KAT2A inh – qHTS Assay for Inhibitors of GCN5L2; Histone acetyltransferase KAT2A (Homo sapiens), Q92830; GCN5L2 HAT assay, ThioGlo1 CoA-SH fluorescence; Potency, µM (highest dose often 58.9 µM), without a hit: top-dose activity change, negative = inhibition, hits mostly inhibitors; 0.21% of 390,000 active
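Enzyme at 20nM final was mixed with library compounds for 15 min at room temperature. Peptide H3(1-25) at 75uM, acetyl-CoA at 70uM and ThioGlo1 at 50uM were then added. Plates were read immediately and after 20 min (Ex340nm/Em540nm).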
Active calls of the source: *; [ ] = remark or other dose. Calls come from the whole dose curve; as a rule, active = well fitted curve in the direction sought with a large enough effect; inconclusive = small, poorly fitted or top-dose-only effect, or another doubt; inactive = no such curve, though single readings can be large; an effect the other way counts as inactive or inconclusive. % is set by controls: 0 for no effect and ±100 for the full control effect; potency is the fitted concentration of half-maximal effect.

How did Cc1noc(C)c1C(=O)OCC(=O)Nc1ccc(C(N)=O)cc1 do in these assays?
VDR inhibitor: -15%; PLK1 PBD inh: -4%; 12-LOX inh: 3%; KAT2A inh: -10%

Results for O=S(=O)(c1ccc(NC(=S)N2CCN(c3ccccc3F)CC2)cc1)N1CCOCC1 ?
VDR inhibitor: -2%; PLK1 PBD inh: 19µM*; 12-LOX inh: 0%; KAT2A inh: -8%

What do the screens show for `CC(CN1CCCCC1)OC(=O)COc1ccc(Cl)cc1` (stereo unspecified)?
VDR inhibitor: inconclusive; PLK1 PBD inh: 24µM*; 12-LOX inh: -17%; KAT2A inh: -1%

How did CCNC(=O)CNC(=O)c1cc(-c2ccc(F)cc2)nc2ccccc12 do in these assays?
12-LOX inh: -13%

What do the screens show for `CS(=O)(=O)c1ccc(OCC2(CNS(=O)(=O)c3ccc(Cl)cc3)C[C@@H](O)[C@@H](O)C2)cc1` (stereo partly specified)?
12-LOX inh: 79µM*

Results for COc1cc(C)c(NC(=O)C(=S)NCCc2ccccc2)cc1C ?
VDR inhibitor: inconclusive; PLK1 PBD inh: 12µM*; 12-LOX inh: -3%; KAT2A inh: -3%

What do the screens show for `COC(=O)c1ccccc1NC1=C/C(=N\S(=O)(=O)c2ccc(C(=O)O)cc2)c2ccccc2C1=O`?
VDR inhibitor: 25µM*; PLK1 PBD inh: inconclusive; KAT2A inh: -11%

Results for CCCCNc1ccc2c3c(cccc13)C(=O)N(CCCC)C2=O ?
VDR inhibitor: -5%; PLK1 PBD inh: 2.1µM*; 12-LOX inh: 0%; KAT2A inh: -8%

What do the screens show for `CCN(CC)c1ccc(C=Nc2ccc(Br)c(Cl)c2)cc1`?
12-LOX inh: 32%

How did COc1ccc(S(=O)(=O)N2CC=C(c3ccccc3)CC2)cc1OC do in these assays?
PLK1 PBD inh: 5%; 12-LOX inh: 3%

What do the screens show for `O=C1OC(Nc2nccs2)c2ccccc21` (stereo unspecified)?
VDR inhibitor: inconclusive; PLK1 PBD inh: 24µM*; 12-LOX inh: 17%; KAT2A inh: -2%

What do the screens show for `CCCCN(CCCC)c1nc2ccccc2nc1NS(=O)(=O)c1ccc(NC(C)=O)cc1`?
VDR inhibitor: 9%; PLK1 PBD inh: -4%; 12-LOX inh: -1%; KAT2A inh: 0%

Results for CCCCn1c(Cc2ccccc2)n[nH]c1=S ?
VDR inhibitor: -13%; PLK1 PBD inh: -15%; 12-LOX inh: inconclusive; KAT2A inh: -15%

How did O=C(c1ccncc1)N1CCC2(CC1)CCN(c1cccc(-c3ccccc3)c1)CC2 do in these assays?
VDR inhibitor: inconclusive; 12-LOX inh: inconclusive; KAT2A inh: -7%

Results for Cc1c(N2C(=O)CS/C2=N\N=C\c2ccc(Br)cc2)c(=O)n(-c2ccccc2)n1C ?
VDR inhibitor: 8%; PLK1 PBD inh: -3%; 12-LOX inh: 0%; KAT2A inh: 1.6µM*

How did CCN=C1S/C(=C\c2cn(C(C)=O)nc2-c2ccccc2)C(=O)N1CC do in these assays?
VDR inhibitor: 11%; PLK1 PBD inh: 3%; 12-LOX inh: -10%; KAT2A inh: -10%

Results for COc1cc2nc(CSCC(=O)NC3CC(C)(C)NC(C)(C)C3)[nH]c(=O)c2cc1OC ?
12-LOX inh: -15%

What do the screens show for `CC(=O)N/N=C/c1ccc(C(C)C)cc1`?
12-LOX inh: 21%

How did Cc1cccc(C(=O)NC2CCN(c3cc(-c4ccc(Cl)cc4)[nH]n3)C2)c1 (stereo unspecified) do in these assays?
12-LOX inh: -3%

Results for O=C(c1cc(-c2ccc(Cl)cc2)on1)N1CCCCCC1 ?
VDR inhibitor: inconclusive; PLK1 PBD inh: 27µM*; 12-LOX inh: 0%; KAT2A inh: -2%

Results for Cc1cccc(-c2nnc(SCC#N)n2C)c1 ?
VDR inhibitor: -9%; PLK1 PBD inh: 27µM*; 12-LOX inh: 5%; KAT2A inh: 0%

What do the screens show for `COc1cc(OC)c2c(=O)c(O)c(-c3ccc(OC)c(OC)c3)oc2c1`?
VDR inhibitor: 3%; KAT2A inh: -10%

How did CCCCCCCCCCCCCCC(C(=O)O)C(O)(CC(=O)OC)C(=O)O (stereo unspecified) do in these assays?
VDR inhibitor: 22µM*; KAT2A inh: 13µM*

How did COc1cccc(CN2CCN(Cc3cc(OC)c(OC)c(OC)c3)CC2)c1OC do in these assays?
VDR inhibitor: -3%; PLK1 PBD inh: -7%; 12-LOX inh: inconclusive; KAT2A inh: 4%

How did CCc1c(C(C)S(=O)(=O)c2ccccc2)[nH]c(=O)n1CC (stereo unspecified) do in these assays?
VDR inhibitor: -24%; PLK1 PBD inh: 15µM*; 12-LOX inh: inconclusive; KAT2A inh: -7%

What do the screens show for `S=C(NNC(=S)Nc1ccccc1)Nc1ccccc1`?
VDR inhibitor: 71µM*; PLK1 PBD inh: inconclusive; 12-LOX inh: inconclusive; KAT2A inh: -3%

What do the screens show for `c1ccc(OCCCCN2CCC(c3nc4ccccc4s3)CC2)cc1`?
12-LOX inh: 0.89µM*

Results for CC(=O)Nc1cc(NC(=O)Cc2nc(-c3ccccc3)oc2C)ccc1F ?
12-LOX inh: 3%

How did O=C(O)C1C2CCC(C2)C1C(=O)NCCCN1CCOCC1 (stereo unspecified) do in these assays?
12-LOX inh: 9%

How did CCCN1CCN(c2cc(C(=O)O)c3cc(NC(=O)C(C)C)ccc3n2)CC1 do in these assays?
12-LOX inh: 11µM*

What do the screens show for `CC(=O)c1cccc(NC(=S)NC(=O)c2ccccc2C)c1`?
VDR inhibitor: -5%; PLK1 PBD inh: -4%; 12-LOX inh: -2%; KAT2A inh: -4%

How did Cc1ccc2c(c1)[nH]c1c(=O)n(CCC3=CCCCC3)cnc12 do in these assays?
KAT2A inh: 2.5µM*

Results for O=C(O)CCCCCN1C(=O)C(O)=C(C(=O)/C=C/c2ccccc2)C1c1ccccc1[N+](=O)[O-] (stereo unspecified) ?
VDR inhibitor: -7%; PLK1 PBD inh: 34µM*; 12-LOX inh: inconclusive; KAT2A inh: -3%

Results for COc1cc(CN2CCC(C(=O)N3CCN(c4ccccc4F)CC3)CC2)cc(OC)c1O ?
VDR inhibitor: -8%; PLK1 PBD inh: -4%; 12-LOX inh: 2.5µM*; KAT2A inh: -11%

What do the screens show for `CCCc1nc2ccc(NC(=O)c3cccs3)cc2c(=O)n1Cc1ccccc1Cl`?
VDR inhibitor: inconclusive; PLK1 PBD inh: 30µM*; 12-LOX inh: -5%; KAT2A inh: -2%

Results for O=C(NC(=S)Nc1cccc(NC(=O)c2ccccc2)c1)c1cccc([N+](=O)[O-])c1 ?
VDR inhibitor: -10%; PLK1 PBD inh: -19%; 12-LOX inh: 28µM*; KAT2A inh: -6%
